According to PMC4336329 (PLoS ONE, 2015):
Among all 310,000 compounds or so, about 14,000 (4.5%) showed an effect of 50% or more. The effect is printed as a negative number. This excerpt belongs to a sample that is enriched for strong results.

Biological target: human ether-à-go-go-related gene (hERG) potassium channel (human, UniProt Q12809)
Assay: primary screen, population patch clamp on CHO cells stably expressing hERG; higher = less effect of the substance
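Also: peak tail current of the secondary pulse compared with the same well before compound.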

human ether-à-go-go-related gene (hERG) potassium channel, sequence (Q12809 whole entry, looked up): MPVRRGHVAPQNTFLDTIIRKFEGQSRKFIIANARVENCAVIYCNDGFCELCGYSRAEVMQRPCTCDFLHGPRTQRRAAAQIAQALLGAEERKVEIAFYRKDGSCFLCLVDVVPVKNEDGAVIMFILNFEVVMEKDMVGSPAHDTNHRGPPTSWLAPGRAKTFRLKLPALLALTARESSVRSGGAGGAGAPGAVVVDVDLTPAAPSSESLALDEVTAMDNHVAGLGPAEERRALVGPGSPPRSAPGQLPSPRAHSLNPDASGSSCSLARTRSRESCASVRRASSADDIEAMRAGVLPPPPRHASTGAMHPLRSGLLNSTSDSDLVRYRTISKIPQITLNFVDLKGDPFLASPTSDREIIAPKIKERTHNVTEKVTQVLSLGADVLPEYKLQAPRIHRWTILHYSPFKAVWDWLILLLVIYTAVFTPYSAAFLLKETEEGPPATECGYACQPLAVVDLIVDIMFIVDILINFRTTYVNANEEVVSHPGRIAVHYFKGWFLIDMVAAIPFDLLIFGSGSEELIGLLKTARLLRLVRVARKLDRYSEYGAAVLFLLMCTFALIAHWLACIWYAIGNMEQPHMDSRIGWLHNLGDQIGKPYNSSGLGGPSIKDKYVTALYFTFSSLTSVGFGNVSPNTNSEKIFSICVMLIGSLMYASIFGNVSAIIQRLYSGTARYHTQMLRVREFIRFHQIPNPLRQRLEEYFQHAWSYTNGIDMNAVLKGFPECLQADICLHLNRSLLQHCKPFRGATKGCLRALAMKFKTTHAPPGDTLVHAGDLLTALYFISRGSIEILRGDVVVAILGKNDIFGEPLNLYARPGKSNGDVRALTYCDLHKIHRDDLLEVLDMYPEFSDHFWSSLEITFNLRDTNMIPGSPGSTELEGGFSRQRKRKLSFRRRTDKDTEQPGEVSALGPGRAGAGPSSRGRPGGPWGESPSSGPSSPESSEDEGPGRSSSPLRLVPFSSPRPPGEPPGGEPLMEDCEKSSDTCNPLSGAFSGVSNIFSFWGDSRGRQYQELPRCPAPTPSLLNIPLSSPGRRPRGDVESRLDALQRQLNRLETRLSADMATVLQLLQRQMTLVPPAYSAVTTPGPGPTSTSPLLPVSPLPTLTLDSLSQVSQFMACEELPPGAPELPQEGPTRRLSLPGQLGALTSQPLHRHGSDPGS

Question: How did the “hERG current change (%, negative = inhibition) at 10uM” value turn out when `CCOC(=O)C1CCN(/C=C2/C(=O)NC(=S)N(c3cccc(OC)c3)C2=O)CC1` was run?
Answer: 19.4%

Question: `Cc1c(Br)c([N+](=O)[O-])nn1CCCC(=O)N1CCN(c2ccccc2)CC1` was tested. Which “hERG current change (%, negative = inhibition) at 10uM” value did it give?
Answer: -32.4%

Question: Which “hERG current change (%, negative = inhibition) at 10uM” value does the source give for `COc1cc(C(=S)N2CCCCC2)ccc1OCC(=O)Nc1ccccc1Cl` here?
Answer: 18.9%

Question: Which “hERG current change (%, negative = inhibition) at 10uM” value does the source give for `CCOC(=O)C1=C(CN2CCN(C(=O)OCC)CC2)NC(=O)NC1c1ccc2c(c1)OCO2` (stereo not shown) here?
Answer: -18.4%

Question: `COCCNC(=O)C1CC2Cn3c(nc4cc5ccccc5cc43)C2N1C` (stereo not shown) was tested. Which “hERG current change (%, negative = inhibition) at 10uM” value did it give?
Answer: -3.93%

Question: `COc1ccc(-n2nc3c(N4CCC(C(=O)N5CCCCCC5)CC4)nnc(C)c3c2C)cc1` was tested. Which “hERG current change (%, negative = inhibition) at 10uM” value did it give?
Answer: -53.7%

Question: How did the “hERG current change (%, negative = inhibition) at 10uM” value turn out when `Cc1ccc2c(c1)C1CN(C)CCC1N2S(=O)(=O)c1ccc(C(C)C)cc1` (stereo not shown) was run?
Answer: -73.4%

Question: Which “hERG current change (%, negative = inhibition) at 10uM” value does the source give for `CCN1CCN(c2ccc(S(=O)(=O)N3CCCCC3)cc2NC(=O)C(C)Oc2ccc(F)cc2)CC1` (stereo not shown) here?
Answer: -72.7%

Question: How did the “hERG current change (%, negative = inhibition) at 10uM” value turn out when `O=C(COc1ccccc1)NNc1nc2c(F)cccc2s1` was run?
Answer: 32.6%

Question: Which “hERG current change (%, negative = inhibition) at 10uM” value does the source give for `CCOc1ccc(OCc2ccc(C(=O)N3CCc4ccccc4C3)o2)cc1` here?
Answer: -10.4%

Question: With `O=C(Nc1ccccc1C(=O)OCC(=O)N1CCc2ccccc2C1)c1ccco1` as the compound, how does the “hERG current change (%, negative = inhibition) at 10uM” value read?
Answer: -30.9%

Question: Which “hERG current change (%, negative = inhibition) at 10uM” value does the source give for `Cc1ccc(CNCc2ccccc2Cl)cc1.Cl` here?
Answer: -7.02%

Question: Which “hERG current change (%, negative = inhibition) at 10uM” value does the source give for `COc1cc(NS(=O)(=O)c2c(C)[nH]c(C)c2C(=O)N2CCCCC2)cc(OC)c1OC` here?
Answer: 5.18%

Question: How did the “hERG current change (%, negative = inhibition) at 10uM” value turn out when `COc1cc(CCC(=O)N2CCN(c3ccccc3)CC2)cc(OC)c1OC` was run?
Answer: -58.5%

Question: `CC(=O)N/C(=C/c1ccc(Cl)cc1)C(=O)NCCc1c[nH]c2ccccc12` was tested. Which “hERG current change (%, negative = inhibition) at 10uM” value did it give?
Answer: -20.8%

Question: For `Cc1ccc(-c2nn(C)c(=O)c3ccccc23)cc1CNC(=O)c1ccco1`, which “hERG current change (%, negative = inhibition) at 10uM” value is on record?
Answer: -36.7%

Question: `Cc1ccc(S(=O)(=O)c2cc3c(=O)n4ccccc4nc3n(C3CCCCC3)c2=N)cc1` was tested. Which “hERG current change (%, negative = inhibition) at 10uM” value did it give?
Answer: -5.93%

Question: For `CCOc1ccccc1OCCN1CCCC1`, which “hERG current change (%, negative = inhibition) at 10uM” value is on record?
Answer: 9.51%

Question: `CN(C)Cc1c(O)ccc2occ(C(O)c3ccccc3)c12` (stereo not shown) was tested. Which “hERG current change (%, negative = inhibition) at 10uM” value did it give?
Answer: -2.08%

Question: `O=C(NCc1cccnc1)/C(=C/c1ccc(-c2cccc(C(F)(F)F)c2)o1)NC(=O)c1ccccc1` was tested. Which “hERG current change (%, negative = inhibition) at 10uM” value did it give?
Answer: -74.1%

Question: How did the “hERG current change (%, negative = inhibition) at 10uM” value turn out when `CCOC(=O)CCc1c(C)nc(SCC(=O)O)c(C#N)c1C` was run?
Answer: -2.59%

Question: How did the “hERG current change (%, negative = inhibition) at 10uM” value turn out when `COc1cc(-c2nnc(SCC3(c4ccc(Br)cc4)OCCO3)o2)cc(OC)c1OC` was run?
Answer: -9.92%

Question: Which “hERG current change (%, negative = inhibition) at 10uM” value does the source give for `O=C(COc1ccccc1)N1CCN(c2ccccc2)CC1` here?
Answer: -3.1%

Question: Which “hERG current change (%, negative = inhibition) at 10uM” value does the source give for `CCN1CCN(CC(O)COCCOc2ccc(Br)cc2)CC1.Cl` (stereo not shown) here?
Answer: -12.3%

Question: `CCOC(=O)c1[nH]c(C)c(C(=O)N2CCN(c3cccc(Cl)c3)CC2)c1C` was tested. Which “hERG current change (%, negative = inhibition) at 10uM” value did it give?
Answer: -13.8%
